According to PubChem BioAssay (NCI):
Where “and” joins values, the source holds several entries; their conditions need not be identical. Equal entries are not always repeated. Compounds without any hit were thinned out: in the full panel of roughly 83,000, 20% have a hit.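 The test compound was applied at a single concentration to cells in 96-well plates for 48 hours, and percent growth was recorded.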 Calls of active or inactive are those of the source. Rule for the calls: active = growth percent below 10; inactive = the rest.

Tests used:
Experiment in all cases: NCI-60 one-dose screen, 48 h (100 = growth as untreated, 0 = no growth, -100 = all killed)
Conditions in all cases: 10 µM unless noted
[1] = system: SK-MEL-2 melanoma
[2] = system: EKVX NSCLC
[3] = system: SN12C renal
[4] = system: UO-31 renal
[5] = system: TK-10 renal
[6] = system: ACHN renal
[7] = system: CAKI-1 renal
[8] = system: A498 renal
[9] = system: HL-60(TB) leukemia
[10] = system: CCRF-CEM leukemia
[11] = system: MOLT-4 leukemia
[12] = system: SR leukemia
[13] = system: RPMI-8226 leukemia
[14] = system: OVCAR-8 ovarian
[15] = system: OVCAR-5 ovarian
[16] = system: SK-OV-3 ovarian
[17] = system: IGROV1 ovarian
[18] = system: OVCAR-3 ovarian
[19] = system: HS 578T breast
[20] = system: OVCAR-4 ovarian

Measured: growth

C[C@]12CCc3sc(Nc4ccc(F)cc4F)nc3C1=CC[C@@H]1[C@@H]2CC[C@]2(C)C(=O)CC[C@@H]12
active: [11] 3.63% | [12] 0.71% | [13] -20.8% | [18] -4.15%
inactive: [1] 76.4% | [2] 78.4% | [3] 64.1% | [4] 42.9% | [5] 50.2% | [6] 37.7% | [7] 38.4% | [8] 77.8% | [9] 21.4% | [10] 10.1% | [14] 45.2% | [15] 91.8% | [16] 84.1% | [17] 62.1% | [19] 55.3%

CN1C2CCC1[C@@H](COC(=O)c1ccccc1)[C@@H](O)C2 (stereo not given in full)
inactive: [1] 104% | [2] 104% | [3] 105% | [4] 91.8% | [5] 131% | [6] 105% | [7] 122% | [8] 144% | [9] 81.7% | [10] 94.3% | [11] 97.8% | [12] 105% | [13] 77.7% | [14] 103% | [15] 106% | [20] 103% | [16] 107% | [18] 111% | [19] 119%

C#COc1cccc(Nc2ncnc3cc(NC(=O)CF)ccc23)c1
active: [10] -7.49% [6.25 µM] | [11] 5.47% [6.25 µM]
inactive: [1] 21.6% [6.25 µM] | [2] 67.8% [6.25 µM] | [3] 54.7% [6.25 µM] | [4] 60.9% [6.25 µM] | [5] 60.7% [6.25 µM] | [6] 48.3% [6.25 µM] | [7] 45.5% [6.25 µM] | [8] 75.3% [6.25 µM] | [9] 54.5% [6.25 µM] | [12] 20.9% [6.25 µM] | [13] 62.4% [6.25 µM] | [14] 42.5% [6.25 µM] | [15] 87.2% [6.25 µM] | [20] 75% [6.25 µM] | [16] 34.8% [6.25 µM] | [17] 52.4% [6.25 µM] | [18] 12% [6.25 µM] | [19] 44.2% [6.25 µM]

O=C(Cc1ccccc1)NC(O)C(Cl)(Cl)Cl (stereo not given)
inactive: [1] 105% | [2] 124% | [3] 99.3% | [4] 93.8% | [5] 99.8% | [6] 120% | [7] 108% | [8] 104% | [9] 101% | [10] 106% | [11] 96.1% | [12] 101% | [13] 104% | [14] 96.1% | [15] 111% | [20] 105% | [16] 106% | [18] 124% | [19] 124%

CC1=C2[C@H]3OC(=O)[C@@H](C)[C@@H]3CC[C@@]2(C)C=CC1=O
active: [1] -0.59%
inactive: [2] 121% | [3] 100% | [4] 99.2% | [5] 107% | [6] 95.7% | [7] 112% | [8] 125% | [9] 87.3% | [10] 94.6% | [11] 104% | [12] 114% | [13] 91% | [14] 116% | [15] 90.7% | [20] 110% | [16] 122% | [18] 129% | [19] 108%

CC1OC(=O)C(C(C)C)NC(=O)C(C(C)C)OC(=O)C(C(C)C)NC(=O)C(C)OC(=O)C(C(C)C)NC(=O)C(C(C)C)OC(=O)C(C(C)C)NC(=O)C(C)OC(=O)C(C(C)C)NC(=O)C(C(C)C)OC(=O)C(C(C)C)NC1=O (stereo not given)
active: [1] -22.4% | [2] -23.9% | [3] 3.04% | [4] 6.58% | [6] -16.5% | [7] -5.02% | [8] -53.2% | [9] -44.6% | [10] -20.1% | [11] -26.4% | [12] -14.6% | [13] -23.2% | [15] -39.6% | [20] -17% | [16] -13.3% | [17] -25% | [18] -18.9% | [19] -63.9%
inactive: [5] 24.6%

CC[C@H](C)[C@H](NC(=O)[C@H]1CCCCN1C)C(=O)N(C)[C@H](C[C@@H](OC(C)=O)c1nc(C(=O)NC23C4C5C2C2C3C4C52C(=O)OC)cs1)C(C)C (stereo not given in full)
inactive: [1] 39.7% | [2] 36.2% | [3] 32.5% | [4] 33.4% | [5] 36.7% | [6] 16.2% | [7] 28.9% | [13] 29.2% | [14] 16.5% | [15] 55.7% | [20] 50.3% | [16] 34.4% | [17] 21.9% | [19] 34.3%
active: [8] 3.94% | [9] -32.8% | [10] 6.99% | [11] 8.38% | [18] -7.47%

O=C1NC(=O)C(=C/C=C/c2ccccc2)C(=O)N1
active: [3] -10.6% | [4] -64.3% | [6] 2.5% | [7] -12.7% | [9] -5.93% | [10] -7.03% | [11] 4.09% | [13] -20.4% | [14] -3.62% | [17] 7.61%
inactive: [1] 74.2% | [2] 84.1% | [5] 14.8% | [8] 106% | [15] 37% | [20] 26.8% | [16] 62.9% | [18] 11.8% | [19] 39.4%

O=C(Cc1ccccc1)c1ccccc1
active: [10] 7.63%
inactive: [1] 110% | [2] 103% | [3] 106% | [4] 90.2% | [5] 95.5% | [6] 107% | [7] 101% | [8] 63.6% | [9] 103% | [11] 107% | [12] 100% | [13] 85.4% | [14] 108% | [15] 108% | [16] 113% | [17] 110% | [18] 106% | [19] 90.3%

CC1(C)C=Cc2c(ccc3c2[N+]([O-])=C2C3=C[C@@]34NC(=O)[C@]5(CCCN5C3=O)C[C@@H]4C2(C)C)O1
inactive: [1] 69.8% | [2] 34.3% | [3] 30.7% | [4] 73.5% | [5] 83.1% | [6] 39.7% | [7] 27% | [8] 69% | [9] 33.6% | [10] 14.2% | [11] 28.7% | [12] 15.4% | [13] 24.6% | [14] 42.7% | [15] 56.6% | [20] 43.5% | [16] 85.5% | [18] 25% | [19] 90.8%

COc1ccc(CN)cc1OC
inactive: [1] 112% | [2] 121% | [3] 98.7% and 98.1% | [4] 96.8% and 82.6% | [5] 127% and 115% | [6] 103% and 95.9% | [7] 101% | [8] 124% and 85% | [9] 98% | [10] 116% and 97.7% | [11] 112% and 95.2% | [12] 104% | [13] 112% and 105% | [14] 109% and 102% | [15] 110% and 94.9% | [20] 125% and 104% | [16] 113% and 105% | [18] 109% and 107% | [19] 110% and 101%

O=c1[nH]c(=O)n(Cl)c(=O)n1Cl
inactive: [1] 114% and 96.7% | [2] 107% and 101% | [3] 94.2% and 108% | [4] 84.3% and 86.7% | [5] 115% and 117% | [6] 109% and 107% | [7] 101% and 108% | [8] 106% and 127% | [9] 110% and 115% | [10] 101% and 104% | [11] 113% and 104% | [12] 102% and 113% | [13] 82.1% | [14] 103% and 108% | [15] 102% and 96.2% | [20] 115% and 109% | [16] 111% and 109% | [17] 124% and 96.9% | [18] 111% and 110% | [19] 106% and 99.9%

CCCCCCCCCCCCCCCC[n+]1ccccc1
-28% (active) and 11.7% (inactive): [4]
active: [1] -83.3% and -80.1% | [2] -47.9% and -2.17% | [3] -37.9% and -29.2% | [5] -74.4% | [6] -23.8% and 7.44% | [7] -16.1% and -34.4% | [8] -18.7% and -7.63% | [9] -55.7% | [10] -69% and -43.7% | [11] -61.5% and -64.2% | [12] -32.3% and -40.4% | [13] -67.1% and -42.5% | [14] -72.2% and -41.8% | [15] -45.6% and -15% | [20] -5.49% and -2.49% | [16] -43% and -22.4% | [17] -73% and -60.1% | [18] -70.9% and -51% | [19] -26.3% and -12.5%
